Hits are enriched below; roughly 0.3% of the tested compounds scored in any of these assays.
CCT modulator = High-Throughput Screening for Modulators of Cytosolic Chaperonin Activity. purified chaperonin ATPase assay, HTRF ADP detection, 30 min. actives 0.3% (n = 360,000). AID 651819, 2012. activity change, % (no concentration beside the values), hits read low; in the data active = activity change below about -30%; also: % is scaled to controls: 0 for no effect and ±100 for the full control effect
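ATPase activity: ADP formed was measured by HTRF Transcreener (665/615 nm ratio) after 30 min at 37 deg C with 10 uM ATP. Compounds screened at one 76 uM concentration against 40 or 20 nM TRiC in Tris pH 7.4/KCl/MgCl2/DTT buffer.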
USP2a block = qHTS Assay for Inhibitors of Ubiquitin-specific Protease USP2a Using CHOP2 as the Reporter. actives 0.01% (n = 330,000). Potency, µM (top dose mostly 38.3 µM), for the others: top-dose activity change, negative = inhibition, actives largely listed as inhibitors. USP2 core, Ub-CHOP2 coupled fluorogenic reporter, 485/531. Ubiquitin carboxyl-terminal hydrolase 2 (Homo sapiens), O75604;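 also: potency is read from the fitted curve at half-maximal effect; plate controls were DMSO wells for no effect and full inhibition by NEM control for full effect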
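Cell-free coupled assay: 10nM USP2 core preincubated 30min RT with compound in Tris-HCl pH 8.0/CaCl2/CHAPS buffer, then 25nM Ub-CHOP2 and 25nM reporter substrate; fluorescence (Ex 485/Em 531) read after 60min RT, normalized to NEM inhibition, concentration-response curves fitted.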
MmCpn inh = Inhibitors of TCP-1 ring complex (TRiC) of Methanococcus maripaludis (MmCpn): qHTS; Chaperonin Mm-Cpn (Methanococcus maripaludis); purified Mm-Cpn ATPase, ADP Transcreener TR-FRET; Potency, µM (top dose mostly 76.9 µM), for the others: at the highest dose activity, negative = inhibition, usual class: inhibitors; actives 0.031% (n = 330,000); AID 504842, 2011; also: potency is read from the fitted curve at half-maximal effect; % is scaled to controls: 0 for no effect and ±100 for the full control effect; nearly all actives have a fitted effect of over 80% in size
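Inhibition of chaperonin ATP hydrolysis is measured as reduced ADP production, detected by competitive TR-FRET in which signal falls with ADP. Final enzyme 25 nM and ATP 10 uM, reacted 30 min at 37°C.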
ASM inhibitor = Inhibitors of Secretory Acid Sphingomyelinase (S-ASM): qHTS. placental ASM, HMU-PC fluorogenic substrate, 60 min. Potency, µM (titrated, usually from 57.5 µM), inactives show at the highest dose activity change, negative = inhibition, hits mostly inhibitors. actives 0.006% (n = 340,000). AID 504937, 2011; also: potency is read from the fitted curve at half-maximal effect
Target sequence (P17405 47-631 limits assumed): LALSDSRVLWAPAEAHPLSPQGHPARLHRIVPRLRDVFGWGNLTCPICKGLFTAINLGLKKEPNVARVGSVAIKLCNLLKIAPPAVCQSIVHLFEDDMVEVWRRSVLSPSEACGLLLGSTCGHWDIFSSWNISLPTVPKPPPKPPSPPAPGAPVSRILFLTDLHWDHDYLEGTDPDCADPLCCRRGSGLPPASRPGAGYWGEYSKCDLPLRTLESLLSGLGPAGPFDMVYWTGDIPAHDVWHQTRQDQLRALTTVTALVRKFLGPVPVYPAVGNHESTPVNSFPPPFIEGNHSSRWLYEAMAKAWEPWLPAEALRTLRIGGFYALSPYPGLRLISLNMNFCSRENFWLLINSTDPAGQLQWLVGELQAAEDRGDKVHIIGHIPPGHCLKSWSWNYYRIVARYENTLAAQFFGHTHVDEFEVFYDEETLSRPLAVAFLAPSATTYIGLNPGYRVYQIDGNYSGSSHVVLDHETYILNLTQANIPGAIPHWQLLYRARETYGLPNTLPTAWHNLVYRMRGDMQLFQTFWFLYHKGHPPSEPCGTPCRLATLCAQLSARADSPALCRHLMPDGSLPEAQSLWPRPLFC
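HMU-PC0 cleavage (9 uM final) by human placental ASM, 60 min at 37 °C following 10 min compound exposure at RT; stopped at pH 10, fluorescence Ex 386/Em 447 nm.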
* marks the source's active call; other numbers are inactive results; i = inactive; u = inconclusive; x = not tested or not shown. Unless noted, calls follow the shape of the dose curve; as a rule, active = well fitted curve in the direction sought with a large enough effect; inconclusive = small, poorly fitted or top-dose-only effect, or another doubt; inactive = no such curve, though single readings can be large; an effect the other way counts as inactive or inconclusive.

SMILES	CCT modulator	USP2a block	MmCpn inh	ASM inhibitor
O=C(Nc1cc(S(=O)(=O)N2CCOCC2)ccc1N1CCCC1)c1ccccc1F	-1	x	x	x
CC1(C)COC(/C=C/c2cccc([N+](=O)[O-])c2)=N1	-39*	2%	-3%	-1%
COc1ccc(Nc2oc(-c3cccs3)nc2C#N)cc1	-37*	-1%	-8%	112%
CCN1CCCC1CNC(=O)C(=O)NCCc1ccc(OC)c(OC)c1 (stereo unspecified)	-34*	8%	-1%	-2%
C/C(=N\NC(=O)c1ccc(Cl)cc1)c1ccc2[nH]ccc2c1	-1	-2%	1%	-4%
Cc1ccc2nc(Cl)c(C3CC(c4ccco4)=NN3C(=O)CCCC(=O)O)cc2c1 (stereo unspecified)	-109*	2%	1%	-4%
Cc1ccc(Cl)cc1N1CCN(S(=O)(=O)c2ccc3c(c2)CC(=O)N3C)CC1	-54*	1%	-2%	-8%
O=c1c2ccccc2sc2ccccc12	-35*	x	x	321%
O=c1n(Cc2ccccc2)c(O)c2n1Cc1ccccc1N=C2c1ccccc1	-40*	x	x	x
Cn1nc(C(=O)OCc2ccc(F)cc2)c2ccccc2c1=O	-37*	11%	0%	0%
CC(=O)Nc1ccc(S(=O)(=O)N2CCN(CC3CC4C=CC3C4)CC2)cc1 (stereo unspecified)	-43*	1%	1%	-1%
Cn1nc([N+](=O)[O-])nc1N1CCOCC1	-44*	1%	-3%	2%
COc1ccc(OCCCC(=O)Nc2cc([N+](=O)[O-])ccc2C)cc1	-44*	3%	-1%	1%
COc1ccc(CNCC2COc3ccccc3O2)cc1 (stereo unspecified)	1	1%	0%	2%
CC(NC(=O)c1ccc(N(C)C)cc1)C1CC2CCC1C2 (stereo unspecified)	-44*	6%	-11%	4%
C[C@@H]1CCCCO[C@@H](CN(C)Cc2ccncc2)[C@@H](C)CN([C@H](C)CO)C(=O)c2cc(NC(=O)c3ccccc3)ccc2O1	-34*	x	x	x
CCN(CC(=O)Nc1ccc(NC(C)=O)cc1)CC(=O)Nc1ccc(Cl)c(Cl)c1	3	-13%	-5%	-2%
COc1ccc(-c2nc(NC(=O)Cn3cnnn3)sc2C)cc1	1	0%	-1%	-3%
O=C(NCCCN1CCOCC1)C(=O)NCC1OCCN1S(=O)(=O)c1ccc(Cl)cc1 (stereo unspecified)	-34*	x	x	x
O=C(O)c1cnc(-c2ccccc2)nc1C(F)(F)F	-51*	0%	1%	-3%
Cc1cc(C)c2[nH]c(O)c(N=NC(=S)NCC3CCCO3)c2c1 (stereo unspecified)	0	4%	0%	x
CCC(C(=O)NCc1ccco1)N(C(=O)CNS(=O)(=O)c1ccccc1)c1ccccc1C (stereo unspecified)	3	-2%	2%	-1%
Cn1c(=S)[nH]c2scc(-c3cccs3)c2c1=O	-36*	1%	u	-2%
CCOC(=O)c1ccc(N2C(=O)C3CC=C(C)CC3C2=O)cc1 (stereo unspecified)	2	-1%	1%	-1%
O=C(CP(=O)(c1ccccc1)c1ccccc1)Nn1cnnc1	-53*	1%	-3%	1%
SMILES	CCT modulator	USP2a block	MmCpn inh	ASM inhibitor
Cc1nc(NC(=O)c2ccccc2)sc1C	0	-3%	1%	-1%
O=C(c1ccco1)N1CCC(c2nc(-c3ccccc3Cl)no2)CC1	-1	-4%	2%	-2%
O=C(O/N=C/c1ccc2c(c1)OCO2)c1ccc([N+](=O)[O-])cc1	-31*	-1%	-15%	1%
Cc1ccnc(SC2CC(=O)N(c3ccc([N+](=O)[O-])cc3)C2=O)n1 (stereo unspecified)	-2	1%	u	2%
CCOc1cccc(C(=O)Nc2nc(-c3ccc(S(=O)(=O)N4CCOCC4)cc3)cs2)c1	2	-7%	u	-11%
CCN(CC)S(=O)(=O)c1cc(NC(=O)COc2ccc(C#N)cc2OC)ccc1C	2	0%	2%	-1%
O=C(CN1C(=O)C2C3C=CC(C3)C2C1=O)NCc1ccccc1 (stereo unspecified)	-3	3%	-2%	-1%
CN1CCc2nc(NC(=O)c3cccc(S(=O)(=O)N4CCc5ccccc54)c3)sc2C1	-35*	-3%	-21%	73%
CC(C)c1nnc(NC(=O)CCC(=O)N2CCN(Cc3ccccc3)CC2)s1	-43*	-1%	-1%	1%
COC(=O)CSc1nc(C(C)C)nc2ccccc12	1	1%	-9%	6%
Cc1nn(CC(=O)N2CCc3ccccc3C2)c(C)c1[N+](=O)[O-]	0	1%	1%	-1%
Cc1nnc(Sc2cc(NCCCO)c([N+](=O)[O-])c3nonc23)s1	-1	9%	-1%	-8%
CCCn1c(N2CCN(CC(=O)NCc3cccs3)CC2)nc2ccccc21	-1	0%	3%	2%
Cc1ccc(S(=O)(=O)c2ccc(Cl)cc2)cc1S(N)(=O)=O	-71*	-2%	1%	3%
Cc1ccc(S(=O)(=O)NC(=O)NN2CC3CCCC3C2)cc1 (stereo unspecified)	-44*	2%	0%	10%
COc1ccc(COCC(O)CN2CCN(S(=O)(=O)c3ccc(C(C)C)cc3)CC2)cc1 (stereo unspecified)	0	-13%	0%	-1%
O=C(c1cc2cc(F)ccc2[nH]1)N1CCc2ccccc21	0	1%	0%	10%
Clc1ccccc1-c1nnc(-c2cccnc2)o1	-40*	2%	-3%	1%
CC(=O)Nc1ccc(NC(=O)CSc2nnc(NC(=O)c3ccco3)s2)cc1	-1	0%	0%	-2%
COc1ccc(NC(=O)c2cc3c(CO)cnc(C)c3oc2=Nc2cccc(C)c2)c(OC)c1	-37*	-1%	2%	-5%
O=C(Nc1nnc(SCc2ccccc2)s1)c1cc2c(s1)CCCC2	-61*	0%	0%	1%
COCCCn1c(Cc2csc(Nc3ccccc3)n2)nnc1SCC(N)=O	1	-5%	-1%	4%
O=C(NC1CCCCCC1)c1ccc2c(=O)n3c(nc2c1)CCCCC3	-3	1%	-2%	-3%
Cc1cccc(N(CC(=O)NCCSc2ccccn2)S(=O)(=O)c2ccccc2)c1	-1	6%	2%	4%
Cc1cc(C(=O)OCC(=O)Nc2ccccc2Br)c(C)o1	-53*	0%	1%	-4%
SMILES	CCT modulator	USP2a block	MmCpn inh	ASM inhibitor
Cc1cc(-c2ccc(N=Nc3c(S(=O)(=O)O)cc4cc(S(=O)(=O)O)cc(N)c4c3O)c(C)c2)ccc1N=Nc1c(S(=O)(=O)O)cc2cc(S(=O)(=O)O)cc(N)c2c1O	x	10µM*	32µM*	x
Cc1ccc(S(=O)(=O)c2c(N)n(-c3ccccc3)c3nc4ccccc4nc23)cc1	-35*	3%	-3%	i
CCCCCOCC1CC(C/C(C)=N/NC(N)=O)(C(=O)OCC)C(=O)O1 (stereo unspecified)	-41*	0%	-4%	8%
CS(=O)(=O)N(CC(=O)N1CCN(Cc2ccccc2)CC1)c1ccc(F)cc1	1	-2%	2%	0%
CN(C)CCCOC(=O)c1ccccc1	4	-9%	2%	2%
Cc1ccc(C(C#N)c2ccc3c(C(F)(F)F)cc(C(F)(F)F)nc3n2)cc1 (stereo unspecified)	-45*	0%	1%	-16%
